The values that follow come from PubChem BioAssay (NCATS).

A short description of assay [1]: Cell Viability - MRC5 (AID 434; calls by dose curve;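 also: potency is read from the fitted curve at half-maximal effect; cells exposed to compound for 40 hours at 37 °C; potency reflects cytotoxicity seen as loss of intracellular ATP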). Particulars: MRC5 lung fibroblast viability, qHTS. The gist of the method: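 MRC5 normal human lung fibroblasts (1500/well) were treated with compounds for 40 hr at 37 °C in complete medium, and viable cells were measured as intracellular ATP by CellTiter-Glo luminescence. AC50 came from Hill fits, normalized to DMSO and 100 uM tamoxifen.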
(In general: qHTS replaces the single test concentration by a dilution series.)

For assay [2], the target named is Mitogen-activated protein kinase 10 (Mus musculus) (UniProt Q61831). Put plainly: JNK3 AlphaScreen Assay (AID 530; active = well fitted curve in either direction with a large enough effect, not every such curve was filed as active;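 also: kinase came from lysate of stimulated human HepG2 cells; signal reports phosphorylation of biotinylated GST-cJun 1-79 at Ser73 with 10 µM ATP; % is scaled to controls: 0 for no effect and ±100 for the full control effect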). The note with it: JNK3 lysate, c-Jun phosphorylation; series mostly up to 57.1 µM. In a few lines:
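Inhibitors reduce antibody binding to phosphorylated biotin-cJun, lowering AlphaScreen luminescence. Lysates from HepG2 cells pre-activated by IL-1beta plus TNF-alpha supplied JNK3; compounds were titrated.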
Background: Bead proximity is the source of the signal in Alpha formats.

Assay [3] is described as follows: Cell Viability - HUV-EC-C (AID 542).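 Also: cells exposed to compound for 40 hours; % is scaled to controls: 0 for no effect and ±100 for the full control effect; nearly all actives have a fitted effect of over 35% in size.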 Particulars: HUV-EC-C endothelial cell viability, qHTS; series mostly up to 92.2 µM. The gist of the method:
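qHTS cytotoxicity: HUV-EC-C, 1000 cells/well, 5 hr settle, compound 40 hr 37 °C, CellTiter-Glo, luminescence. AC50 via Hill equation.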

Assay [4] can be described thus: Cellular Toxicity (caspase-3) H-4-II-E (AID 663).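 Also: cells exposed to compound for 16 hr before readout; 0% = DMSO basal and 100% = 100 µM tamoxifen.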 Particulars: H-4-II-E rat hepatoma; Potency: caspase-3 activation; series mostly up to 92.2 µM. The gist of the method: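 Luminescence from caspase-cleaved aminoluciferin substrate, read 20 min after reagent addition, reports caspase 3/7 activation in rat H-4-II-E cells after 16 hr compound exposure. Normalized to DMSO (basal) and 100 uM tamoxifen (100%); AC50 from Hill fits.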

Assay [5] can be described thus: MultiTox-Fluor Cytotoxicity Assay - LYMP1-002 - Live Cells (AID 955). Also: % is scaled to controls: 0 for no effect and ±100 for the full control effect. Particulars: LYMP1-002 lymphoblastoid live-cell protease fluorescence viability; series mostly up to 46.1 µM. In a few lines: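 Read-out is live-cell protease activity (cell-permeant GF-AFC substrate, fluorescence Ex/Em=405/510), where a decrease indicates acute toxicity. Human lymphoblastoid cells were treated 16 hours at 37 C in a concentration series, and AC50 values came from standard Hill modelling.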

Assay [6] is described as follows: Cell Viability - LYMP1-003 - Assay at 40 hr (AID 964). Also: % is scaled to controls: 0 for no effect and ±100 for the full control effect; nearly all actives have a fitted effect of over 60% in size. Particulars: LYMP1-003 lymphoblastoid viability; series mostly up to 92.2 µM. The gist of the method:
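Cells were seeded at 2500 per well and incubated 5 hr at 37 C. Compounds were added across a concentration series and left 40 hr at 37 C. CellTiter-Glo was added for 30 min at room temperature before luminescence reading.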

The nature of assay [7]: Cell Viability - LYMP2-017 (AID 972). Also: % is scaled to controls: 0 for no effect and ±100 for the full control effect; nearly all actives have a fitted effect of over 55% in size. The note with it: LYMP2-017 lymphoblastoid cell viability; series mostly up to 92.2 µM. In a few lines:
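2500 cells/well, 5 h 37 C; cpd 24 h 37 C in complete medium; CellTiter-Glo, 30 min RT; luminescence (ATP). AC50 via Hill fit, qHTS.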

A short description of assay [8]: Cell Viability - LYMP2-025 (AID 976).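 Also: plate controls were DMSO only for no effect and tetraoctylammonium bromide control for full effect.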 The note with it: LYMP2-025 lymphoblastoid cell viability; series mostly up to 92.2 µM. In a few lines: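 Seed 2500 LYMP2-025 cells/well; 5 hr at 37 C; add compound; 24 hr at 37 C; add CellTiter-Glo; 30 min RT; read luminescence. AC50 from Hill-modelled concentration-response.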
Assay [9] in a line: Cell Viability - LYMP2-007 (AID 979).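 Also: cells exposed to compound for 24 h before reading; nearly all actives have a fitted effect of over 60% in size.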 Also: potency is read from the fitted curve at half-maximal effect. Particulars: LYMP2-007 lymphoblastoid cell viability; series mostly up to 92.2 µM. In a few lines:
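Luminescent ATP signal (CellTiter-Glo) serves as the viability read-out after 24 hr compound treatment of lymphoblastoid cells in complete medium at 37 C. Concentration-response data were fitted to the Hill equation to give AC50 values.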

The nature of assay [10]: Cell Viability - LYMP2-018 (AID 985).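 Also: compound exposure lasted 24 hr at 37 °C; plate controls were DMSO only for no effect and tetraoctylammonium bromide at 92 µM for full effect; nearly all actives have a fitted effect of over 50% in size.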 Particulars: LYMP2-018 lymphoblastoid cells, viability (qHTS); series mostly up to 92.2 µM. In a few lines: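 Luminescent ATP signal (CellTiter-Glo, read after 30 min at room temperature) reports viable cells after 24 hr compound treatment at 37 C. Concentration-response data were fitted to the standard Hill equation for AC50.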
A short description of assay [11]: Cell Viability - LYMP2-024 (AID 988).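 Also: plate controls were DMSO only for no effect and 92 µM tetraoctylammonium bromide for full effect; nearly all actives have a fitted effect of over 60% in size.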 The note with it: LYMP2-024 lymphoblastoid cell viability; series mostly up to 92.2 µM. In a few lines: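 Steps: seed 2500 cells/well, 5 hr 37 C; add compound, 24 hr 37 C; add CellTiter-Glo, 30 min room temperature; read luminescence. AC50 derived by Hill modelling of concentration-dependent ATP loss.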
Assay [12] can be described thus: qHTS assay for small molecule antagonists of the retinoid-related orphan receptor gamma (ROR-gamma) signaling pathway - cell viability counter screen (AID 720652; active = well fitted curve in the direction sought with a large enough effect in the repeat runs; an effect the other way counts as inactive or inconclusive;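 also: compound exposure lasted 16 hr before ATP read; % is scaled to controls: 0 for no effect and ±100 for the full control effect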). Particulars: RORgamma reporter cell line viability counter screen; series mostly up to 92.2 µM. The gist of the method: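 Luminescence from CellTiter-Glo after 30 min at room temperature reported cellular ATP as the cytotoxicity measure. Cells were the CHO reporter line with doxycycline-induced ROR-gamma expression, exposed to compound for 16 hr at 37 C.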

Assay [13] has as its target Nuclear receptor subfamily 1 group I member 2 (Rattus norvegicus) (UniProt Q9R1A7). Kind of assay: qHTS assay for small molecule activators of the rat pregnane X receptor (rPXR) signaling pathway (AID 651751; call rule not given here; also: 0% is about no effect). Particulars: rPXR reporter cells, luciferase (One-Glo), 24 h.
Assay [14] in a line: qHTS assay for small molecule activators of the human pregnane X receptor (PXR) signaling pathway (AID 720659; call rule not given here; also: 0% is about no effect). The note with it: DPX-2 HepG2 CYP3A4-luciferase, 24 h; series mostly up to 92.3 µM.
The nature of assay [15]: MultiTox-Fluor Cytotoxicity Assay - LYMP1-003 - Live Cells (AID 962).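 Also: 0% = DMSO only and full loss = 92 µM tetraoctylammonium bromide; cytotoxic hits lower the live-cell protease signal.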 Particulars: LYMP1-003 lymphoblastoid cells, MultiTox-Fluor live-cell protease fluorescence; series mostly up to 92.2 µM. The gist of the method: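 qHTS, 1536-well; 2500 cells/well LYMP1-003; 5 hr 37 C settle; cpd 16 hr 37 C; MultiTox-Fluor reagent 60 min RT; live-cell protease fluor. 405/510; Hill-fit AC50; tetraoctylammonium bromide pos. ctrl.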

The nature of assay [16]: Cell Viability - LYMP2-009 (AID 968).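 Also: 0% = DMSO alone and the full-kill end = tetraoctylammonium bromide at 92 µM; nearly all actives have a fitted effect of over 55% in size.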 The note with it: LYMP2-009 lymphoblastoid cell viability; series mostly up to 92.2 µM.
Assay [17] in a line: Cell Viability - LYMP2-011 (AID 969).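 Also: 0% = DMSO only and full inhibition = 92 µM tetraoctylammonium bromide; nearly all actives have a fitted effect of over 60% in size.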 The note with it: LYMP2-011 lymphoblastoid cells viability; series mostly up to 92.2 µM. In a few lines: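 2500 cells/well, 5 hr 37 C; compound added, 24 hr 37 C; CellTiter-Glo 30 min RT; luminescence. qHTS concentration-response, Hill-equation AC50. Tetraoctylammonium bromide positive control.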
Assay [18] is described as follows: Cell Viability - LYMP2-021 (AID 974).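 Also: compound exposure lasts 24 hours at 37 °C; % is scaled to controls: 0 for no effect and ±100 for the full control effect; nearly all actives have a fitted effect of over 55% in size.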 Particulars: LYMP2-021 lymphoblastoid cells viability; series mostly up to 92.2 µM. The gist of the method: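 Plate 2500 lymphoblastoid cells per well and incubate 5 hr at 37 C. Add compounds over a concentration range and incubate 24 hr at 37 C. Add CellTiter-Glo, wait 30 min at room temperature, read luminescence.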
The nature of assay [19]: Cell Viability - LYMP2-006 (AID 978). Particulars: LYMP2-006 lymphoblastoid cell viability, qHTS; series mostly up to 92.2 µM. The gist of the method:
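Human lymphoblastoid cells, 2500 per well, were preincubated 5 hr at 37 C, then exposed to compounds for 24 hr at 37 C in complete medium. Viability was read as intracellular ATP by CellTiter-Glo luminescence; AC50 from Hill-equation fits of qHTS concentration-response data.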

Assay [20] in a line: qHTS assay for small molecule activators of the nuclear factor-kappa B (NF-kB) signaling pathway (AID 651749; active = well fitted activation curve with a large enough effect in the signal ratio; the % refers to the signal ratio; also: % of control where 0% means no effect). Particulars: NF-kB-bla ME-180 cells, beta-lactamase FRET ratio, 16 h; active compounds read high. In a few lines:
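Screening used 2,000 ME-180 reporter cells per well exposed to pinned compound (23 nL) or DMSO; after 16 hr at 37C, beta-lactamase expression under NF-kB control was assessed through FRET.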

“And” between values parts separate entries of the source, which are not always exact repeats. Identical values can stand only once. A number with no mark means an inactive call. Records with an inconclusive call do not appear. The source made the active and inactive calls. Unless noted, calls follow the shape of the dose curve; as a rule, active = well fitted curve in the direction sought with a large enough effect; inconclusive = small, poorly fitted or top-dose-only effect, or another doubt; inactive = no such curve, though single readings can be large; an effect the other way counts as inactive or inconclusive.

Chain of Nuclear receptor subfamily 1 group I member 2 (Rattus norvegicus) (Q9R1A7 whole entry, looked up): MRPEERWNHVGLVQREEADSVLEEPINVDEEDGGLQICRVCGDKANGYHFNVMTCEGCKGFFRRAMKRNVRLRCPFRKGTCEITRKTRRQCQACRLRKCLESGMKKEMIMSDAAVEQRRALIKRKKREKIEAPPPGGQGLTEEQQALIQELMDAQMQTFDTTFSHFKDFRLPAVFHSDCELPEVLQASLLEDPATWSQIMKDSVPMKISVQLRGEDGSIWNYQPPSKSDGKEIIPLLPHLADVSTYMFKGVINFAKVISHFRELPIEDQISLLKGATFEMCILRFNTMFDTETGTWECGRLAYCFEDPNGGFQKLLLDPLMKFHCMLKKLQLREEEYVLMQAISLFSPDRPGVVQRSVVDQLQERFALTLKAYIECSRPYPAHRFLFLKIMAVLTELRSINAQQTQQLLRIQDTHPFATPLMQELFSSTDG

In the case of `ClCC(Cl)CCl`, in assay [1], the Potency is more than 92 µM. The Potency entry in [2], in [3], in assay [4], in assay [6], in [7] and in assay [8] was “inactive” in each case. The Potency result in [9], in [10], in assay [11] and in [12] was “inactive” throughout. In addition, the compound was called inactive in [5] and in assay [14]. For the same compound, in assay [13], the max response was 8.27% and 1.68%.
In the case of `CCCCC(CC)COC(=O)c1ccc(C(=O)OCC(CC)CCCC)c(C(=O)OCC(CC)CCCC)c1` (stereo not given), in [1], the Potency was more than 92 µM. Moreover, the Potency result in assay [2], in assay [3], in [4], in assay [6], in [16] and in [17] was “inactive” in each case. For the same compound, the Potency entry in [7], in assay [18], in assay [19], in assay [10] and in assay [12] was “inactive” each time. Besides, the compound was called inactive in assay [15] and in [14]. Moreover, the activation in assay [20] was 1.1%. Besides, the max response in assay [13] was 0.711%.
With `Nc1cccc2ccccc12`, the Potency is more than 92 µM in assay [1] and 39.8 µM (active) in assay [9]. For the same compound, the Potency entry in assay [2], in assay [3], in assay [6], in assay [8] and in [12] was “inactive” in each case. For the same compound, in [5], the compound was classed as inactive.
`CC(C)[C@]12CC(=O)[C@H](C)[C@H]1C2`: in assay [1], the Potency is more than 92 µM. For the same compound, the Potency entry in assay [2], in assay [3], in assay [4], in [6], in [16] and in [17] was “inactive” each time. Further, the Potency entry in [7], in assay [8], in assay [19], in assay [10], in assay [11] and in assay [12] was “inactive” throughout. Further, the compound was classed as inactive in assay [15] and in assay [14]. For the same compound, the activation in assay [20] is -0.354% and -5.97%. Also, the max response in assay [13] is 2.33% and 6.9%.
For `CC(C)Br`, the Potency in assay [1] is more than 92 µM. Besides, the Potency result in [2], in assay [3], in assay [4], in assay [6], in assay [16] and in assay [17] was “inactive” each time. Also, the Potency entry in [7], in assay [18], in [8], in assay [9], in assay [10] and in [11] was “inactive” in each case. The Potency result in assay [12] is “inactive”. Further, the compound was called inactive in assay [5] and in assay [14]. In [13], the max response was -2.97%.
Turning to `N#CC(Cl)(Cl)Cl`, the Potency in assay [1] was more than 92 µM. Besides, the Potency result in [2], in [3], in assay [4], in assay [6], in assay [16] and in assay [17] was “inactive” in each case. Further, the Potency result in [7], in assay [18], in [8], in assay [11] and in assay [12] was “inactive” in each case. Further, the call in [5], in [15] and in assay [14] was inactive. The activation in assay [20] is -0.633%. Moreover, the max response in [13] was 3.31%.
Regarding `O=[N+]([O-])c1c(Cl)c(Cl)c(Cl)c(Cl)c1Cl`, the Potency in assay [1] is more than 92 µM. The Potency result in assay [2], in assay [3], in assay [4], in assay [6], in assay [16] and in [17] was “inactive” each time. The Potency entry in assay [7], in assay [18], in [8], in assay [9], in assay [10] and in assay [11] was “inactive” throughout. Also, the compound was called inactive in assay [5], in assay [15] and in assay [14]. Also, the activation in assay [20] was -2.45% and -1.33%. Further, in assay [13], the max response was -3.78% and 1.81%.
For `Nc1ccc(Oc2ccc(N)cc2)cc1`, in assay [1], the Potency is more than 92 µM. For the same compound, the Potency result in [2], in assay [4], in assay [6], in assay [16], in [17] and in assay [7] was “inactive” throughout. In addition, the Potency result in [18], in assay [8], in assay [19], in assay [9], in assay [10] and in assay [12] was “inactive” throughout. Further, the outcome in [5], in assay [15] and in assay [14] was inactive. Further, the activation in [20] was 0.532% and -1.89%. In assay [13], the max response was 6.46% and 5.6%.
